Source: PubChem BioAssay
RN4220 kill = S. aureus RN4220 growth inhibition | AID 1259311 | OD600, 16 h | inhibition, % (concentration not given with the values) | actives 0.33% (n = 330,000); in the data active = inhibition above about 85%;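 note: plate controls were untreated cells for no effect and reference antibiotic for full effect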
ugtP null kill = kills S. aureus RN4220 lacking UgtP | growth inhibition, % (no concentration beside the values) | S. aureus RN4220 ugtP deletion, OD600 growth, 16 h | actives 0.54% (n = 330,000); in the data active = growth inhibition above about 68%;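 note: plate controls were untreated wells for no effect and antibiotic for full effect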
PriA SSB inh = inhibitors of Klebsiella pneumoniae PriA binding to SSB C-terminal tail | AlphaScreen SSBct-PriA binding, biotinylated peptide | inhibition, % at 33 µM | actives 0.6% (n = 430,000) | AID 1272365; in the data active = inhibition mostly above about 37%, no sharp cut-off; inactive = mostly below about 20%;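 note: plate controls were negative control peptide for no effect and reference peptide for full effect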
Starred values were filed as active, the others as inactive; ! = not active in a repeat. Only some compounds are listed: those with a hit (about 1% of all), similar ones and a draw of the others.

`Cc1ccc(C(=O)COC(=O)CSc2cccc3cccnc23)c(C)c1` gave RN4220 kill 8, ugtP null kill 11 and PriA SSB inh 78*.
For c1ccc(Nc2ccc(Nc3ccccc3)cc2)cc1 the results were RN4220 kill 0, ugtP null kill -7 and PriA SSB inh 28.
Cc1ccc(S(=O)(=O)N(C)CC(O)Cn2cc(C=C3C(=O)CC(C)(C)CC3=O)c3ccccc32)cc1 (stereo not drawn) was read as PriA SSB inh -11.
Screening NC(=NOC(=O)Cc1ccc([N+](=O)[O-])cc1)c1ccccn1 returned RN4220 kill 4, ugtP null kill 1 and PriA SSB inh 42*.
Screening c1ccc(C2OC3c4cccc5cccc(c45)C3N2c2ccccc2)cc1 (stereo not drawn) returned RN4220 kill -6, ugtP null kill 84* and PriA SSB inh 0.
`CC(=NNc1ccccn1)c1ccc(N2CCOCC2)cc1` gave RN4220 kill 13, ugtP null kill 6 and PriA SSB inh 7.
CN(C)C(CNc1ccc(C(F)(F)F)cc1[N+](=O)[O-])c1ccccc1 (stereo not drawn) was read as RN4220 kill -1, ugtP null kill 1 and PriA SSB inh 49*.
O=C(Cc1csc(Nc2cccc(Cl)c2)n1)NCCc1c[nH]c2ccccc12 was read as PriA SSB inh 36*.
Screening CCOc1ccc(Nc2c(S(=O)(=O)c3ccccc3)cnc3ccc(Cl)cc23)cc1 returned PriA SSB inh -13.
Cc1cc(C(=O)Nc2ccc(Nc3ccccc3)cc2)ccc1[N+](=O)[O-] was read as RN4220 kill 1, ugtP null kill 3 and PriA SSB inh 54*.
Screening CC(=O)/C(N)=N/Nc1cccc(Cl)c1 returned RN4220 kill 4 and ugtP null kill 7.
`O=C(CN1C(=O)CCC1=O)Nc1nc(-c2ccc3ccccc3c2)cs1` gave RN4220 kill -2, ugtP null kill -12 and PriA SSB inh -2.
Screening COc1cccc(N2CC(NC(=O)NCCn3c(C)cc4ccccc43)CC2=O)c1 (stereo not drawn) returned PriA SSB inh -15.
Screening CCC(C)OC(=O)C[N+](C)(C)CCOC1CC2CCC1(C)C2(C)C (stereo not drawn) returned RN4220 kill -9, ugtP null kill 8 and PriA SSB inh -13.
O=C(NCC1(c2cccs2)CC1)C1CC=CCC1 (stereo not drawn) was read as PriA SSB inh -3.
For O=C(c1ccco1)N1CCC(c2nnc(C3CC3)s2)CC1 the results were PriA SSB inh -8.
`Nc1cc(N)cc(-c2nc3ccccc3[nH]2)c1` gave RN4220 kill 14, ugtP null kill -3 and PriA SSB inh 45*.
COc1ccc(OC)c(NC(=O)CSc2nnc(Cc3cccn3C)n2Cc2ccccc2)c1 was read as PriA SSB inh 39*.
For CN(C)c1ccc(/C=C/c2cccc[n+]2[O-])cc1 the results were PriA SSB inh -10.
Screening O=C(CCc1nnc2c3cc(-c4ccccc4)nn3ccn12)N1CCOCC1 returned PriA SSB inh 1.
C=CCc1cc(C=O)cc(OCC)c1OCc1ccc(Cl)cc1 was read as RN4220 kill -17, ugtP null kill 99* and PriA SSB inh -24.
`Cc1ccc(Nc2c(C)cnc3c2c(=O)n(C)c(=O)n3C)cc1F` gave PriA SSB inh -4.
`CCn1nnc2c(=O)n(Cc3ccccn3)cnc21` gave PriA SSB inh -15.
CN(C)c1ccc(CCCNC(=O)c2ccccc2C(F)(F)F)cc1 was read as PriA SSB inh 3.
Screening Cc1ccc2c(c1)NC(=O)c1cc(NC(=O)Cc3cccs3)ccc1O2 returned PriA SSB inh -4.
Screening CN(C)c1cc2c3ccccc3n(C)c2cc1N returned RN4220 kill 4, ugtP null kill -10 and PriA SSB inh 66*.
`COC(=O)c1ccc(NC(=O)C(=O)NCC[C@H](O)c2ccc3c(c2)OCO3)cc1` gave PriA SSB inh -2.
Screening COc1cnc(-c2ccccn2)nc1Cl returned PriA SSB inh 40.
Screening CCOC(=O)c1nn(-c2ccc(F)cc2)c(=O)cc1N1CCN(C(=O)OCC)CC1 returned PriA SSB inh -6.
O=C(Cc1ccccc1)NN=Cc1ccccn1 was read as RN4220 kill 7, ugtP null kill 9 and PriA SSB inh -5.
`CCN(CC)c1ccc2nc3ccc(N)cc3[n+](-c3ccccc3)c2c1` gave PriA SSB inh 54*.
Nn1c(SC/C=C/c2ccccc2)nnc1-c1ccccn1 was read as RN4220 kill 3, ugtP null kill -8 and PriA SSB inh 90*.
For COc1ccc(CNC(=O)NC[C@H]2CCCN2c2nccs2)cc1 the results were PriA SSB inh -1.
COc1cc(CN)cc(OC)c1OC was read as PriA SSB inh -15.
C#CCOCCOCCOCCNc1nc(N2CCN(C(=O)[C@H](Cc3cc4ccccc4[nH]3)n3cc([C@@H](N)Cc4ccc(O)cc4)nn3)CC2)nc(N2CCN(C(=O)[C@H](Cc3cc4ccccc4[nH]3)n3cc([C@@H](N)CC(C)C)nn3)CC2)n1 was read as PriA SSB inh 22.
`COc1ccc(-c2cc3c(=O)n(CC(=O)N4CCN(C)CC4)ncn3n2)cc1` gave RN4220 kill 6, ugtP null kill 5 and PriA SSB inh 101*.
Screening Cc1nn(C)c(C(=O)Sc2cccc(Cl)c2)c1[N+](=O)[O-] returned RN4220 kill 27, ugtP null kill 93* and PriA SSB inh -9.
For CN(CC1COCCO1)C(=O)NCCc1ccccc1 (stereo not drawn) the results were PriA SSB inh -6.
`Cc1cc(C)cc(OCC(=O)Nc2nc(-c3ccccn3)cs2)c1` gave RN4220 kill 4, ugtP null kill 1 and PriA SSB inh -7.
C=CCNC(=O)Cc1csc(NC(=O)C2CC2)n1 was read as PriA SSB inh -16.
Screening CCCCCCC(=O)NNC(=O)c1c(O)c2ccccc2n(CCC)c1=O returned RN4220 kill 28, ugtP null kill 29 and PriA SSB inh 1.
`O=C(CSc1nccn1-c1ccc([N+](=O)[O-])cc1)Nc1nccs1` gave PriA SSB inh -1.
For O=C(Cc1ccc(Cl)cc1)NCCc1c[nH]c2ccccc12 the results were PriA SSB inh 9.
`O=[N+]([O-])c1cccnc1SCc1ccccc1` gave RN4220 kill 1, ugtP null kill -1 and PriA SSB inh 48*.
Screening Cc1ccccc1CSCCC(=O)NCCc1ccc(Cl)cc1 returned PriA SSB inh -12.
O=C(NC(=S)NNC(=O)c1ccccc1I)c1cccnc1 was read as PriA SSB inh 51.
For N#Cc1cncc2c1NCCC2 the results were PriA SSB inh -6.
Nc1nc(-c2c[nH]c3ccccc23)cs1 was read as RN4220 kill 3, ugtP null kill -12 and PriA SSB inh 30.
CCOc1ccccc1NC(=O)Cc1csc(Nc2cccc(Cl)c2)n1 was read as PriA SSB inh 5.
